Out of some 39,000 compounds screened, about 3,300 (8.5%) were called active. This excerpt belongs to a sample that is enriched for actives.

The assay deals with HepG2. The assay can be described thus: cytotoxicity call (relative viability < 0.9). The conditions noted are these: 10 µM.
As to `C[C@H](CO)N1C[C@H](C)[C@H](CN(C)C(=O)Nc2ccc(C(F)(F)F)cc2)Oc2ccc(NC(=O)C3CCCCC3)cc2C1=O`, the cytotoxicity call is “inactive”.
Turning to `C[C@H](CO)N1C[C@H](C)[C@@H](CN(C)Cc2ccncc2)OCCCC[C@H](C)Oc2ccc(NC(=O)C3CCCCC3)cc2C1=O`, the cytotoxicity call was “inactive”.
Under `COc1ccc(S(=O)(=O)N(C)C[C@H]2OCCCC[C@H](C)Oc3ccc(NC(=O)C4CCCCC4)cc3C(=O)N([C@H](C)CO)C[C@@H]2C)cc1` stands “active”; under `C[C@@H]1CN([C@@H](C)CO)S(=O)(=O)c2ccc(C#Cc3ccccc3F)cc2O[C@@H]1CN(C)C(=O)c1ccc2c(c1)OCO2`, “active”; under `C[C@@H]1CN([C@H](C)CO)C(=O)c2cc(NC(=O)Nc3ccc(C(F)(F)F)cc3)ccc2O[C@@H](C)CCCCO[C@H]1CN(C)Cc1ccccc1`, “active”.
As for `Cc1ccc(S(=O)(=O)N(C)C[C@H]2OCCCC[C@H](C)Oc3ccc(NC(=O)CCC(F)(F)F)cc3C(=O)N([C@H](C)CO)C[C@H]2C)cc1`, the entry is “inactive”; as for `COc1ccccc1C#Cc1cnc2c(c1)C(=O)N([C@H](C)CO)C[C@@H](C)[C@H](CN(C)C(=O)CC1CC1)O2`, “inactive”; as for `CCc1ccc(NC(=O)C2CCN(S(=O)(=O)c3c(C)[nH]c(=O)[nH]c3=O)CC2)cc1`, “active”.
As for `C[C@@H]1CN([C@@H](C)CO)C(=O)Cc2cc(NC(=O)c3ccncc3)ccc2O[C@@H]1CN(C)Cc1ccncc1`, the entry is “inactive”; as for `Cc1noc(C)c1NC(=O)Nc1cccc2c1O[C@@H](CN(C)Cc1ccc(Oc3ccccc3)cc1)[C@H](C)CN([C@@H](C)CO)C2=O`, “inactive”; as for `COCCOC(=O)N1C(=O)[C@@]2(c3cc(C#CC4(O)CCCCCC4)ccc31)[C@H](C(=O)N1CCN(c3ncccn3)CC1)[C@H]1C(=O)O[C@H](c3ccccc3)[C@H](c3ccccc3)N1[C@@H]2c1ccc(OCCO)cc1`, “inactive”.
As to `C=CCC[C@H](Cc1ccc(F)cc1)C(=O)O[C@@H](CNC(=O)[C@@H](CC=C)CC(=O)N[C@@H](CO)Cc1ccccc1)c1ccccc1`, the cytotoxicity call was “inactive”.
Under `Cc1noc(C)c1NC(=O)Nc1ccc2c(c1)C(=O)N([C@H](C)CO)C[C@H](C)[C@H](CN(C)C(=O)C1CCCCC1)OCCCC[C@@H](C)O2` stands “inactive”; under `C[C@@H]1CCCCO[C@H](CN(C)C(=O)C2CCCCC2)[C@H](C)CN([C@H](C)CO)C(=O)c2cc(NS(=O)(=O)c3ccccc3)ccc2O1`, “inactive”; under `COc1ccc(S(=O)(=O)Nc2ccc3c(c2)CC(=O)N([C@@H](C)CO)C[C@H](C)[C@@H](CN(C)C(=O)Nc2c(C)noc2C)O3)cc1`, “inactive”.
Under `Cn1cnc(CN)c1` stands “inactive”.
As for `C[C@@H]1CN([C@H](C)CO)S(=O)(=O)c2ccc(C#CC3CC3)cc2O[C@H]1CN(C)Cc1ccc(F)cc1`, the entry is “active”.
`COc1ccc([C@H]([C@@H](O)Cc2ccccc2)N(CC#C[C@@H](O[Si](c2ccccc2)(c2ccccc2)C(C)(C)C)c2ccccc2)[C@@H](Cc2ccccc2)C(OC)OC)cc1`: the cytotoxicity call is “inactive”.
As for `Cc1cc(C(=O)Nc2cccc3c2O[C@@H](CN(C)Cc2ccncc2)[C@@H](C)CN([C@H](C)CO)C3=O)n(C)n1`, the entry is “inactive”; as for `Cc1ccc(N2C(=O)C(=O)NC2=S)cc1`, “inactive”; as for `C[C@H]1CN([C@@H](C)CO)C(=O)c2cccc(NC(=O)c3nc4ccccc4s3)c2O[C@@H]1CN(C)Cc1ccc(-c2ccccc2)cc1`, “inactive”.
Under `COc1ccc2c3c([nH]c2c1)[C@H](CO)N(C[C@]13CCN(CC1)C(=O)c1ccccc1F)C(=O)Nc1ccccc1F` stands “inactive”.
Under `COc1ccc(S(=O)(=O)Nc2ccc3c(c2)C(=O)N([C@H](C)CO)C[C@@H](C)[C@@H](CN(C)CC2CCCCC2)OCCCC[C@H](C)O3)cc1` stands “inactive”; under `CC(C=CC1(O)C(C)=CC(=O)CC1(C)C)=CC(=O)O` (mixture of isomers) [ABSCISIC ACID (cis,trans; +/-) ], “inactive”; under `Cc1c(-c2c(-c3ccc(F)o3)sc3ncnc(O[C@H](Cc4ccccc4OCc4ccnn4CC(F)(F)F)C(=O)O)c23)ccc(OCCN2CCN(C)CC2)c1Cl`, “active”.
Consider `C[C@@H]1CN([C@@H](C)CO)C(=O)Cc2cc(NC(=O)Cc3ccccc3)ccc2O[C@@H]1CN(C)S(=O)(=O)c1ccccc1`, for which the cytotoxicity call is “inactive”.
As for `COc1ccc(CN(C)C[C@@H]2OCCCC[C@@H](C)Oc3ccc(NC(=O)Nc4ccc(OC)cc4)cc3C(=O)N([C@@H](C)CO)C[C@H]2C)cc1`, the entry is “inactive”; as for `C[C@@H]1CCCCO[C@H](CN(C)C)[C@@H](C)CN([C@H](C)CO)C(=O)c2cc(NC(=O)Nc3ccc(C(F)(F)F)cc3)ccc2O1`, “inactive”; as for `C[C@H]1CN([C@@H](C)CO)C(=O)Cc2cc(NS(=O)(=O)c3ccc(F)cc3)ccc2O[C@H]1CN(C)Cc1ccc(-c2ccccc2)cc1`, “inactive”.
As for `N=C(N)NCCCCNC(=N)N.O=S(=O)(O)O`, the cytotoxicity call is “inactive”.
Under `C[C@H](CO)N1C[C@H](C)[C@@H](CN(C)Cc2ccncc2)Oc2ccc(NC(=O)Cn3cnnn3)cc2C1=O` stands “inactive”.
Under `COc1ccc(CN(C)C[C@H]2OCCCC[C@H](C)Oc3ccc(NC(=O)c4ccccc4)cc3C(=O)N([C@H](C)CO)C[C@H]2C)cc1` stands “inactive”.
As for `O=C(C[C@H]1CC[C@H]2[C@@H](COC[C@@H](O)CN2S(=O)(=O)c2cccc(F)c2)O1)NCc1ccncn1`, the entry is “inactive”; as for `C[C@@H]1CCCCO[C@@H](CN(C)Cc2ccc(C(F)(F)F)cc2)[C@H](C)CN([C@@H](C)CO)C(=O)c2cc(NC(=O)NC3CCCCC3)ccc2O1`, “active”.
Turning to `CC(C)(O)[C@@H]1CC[C@]2(CO)[C@@H](O)CC[C@](C)(O)[C@H]2[C@@H]1O[C@@H]1O[C@H](CO)[C@@H](O)[C@H](O)[C@H]1O`, the cytotoxicity call is “inactive”.
For `C=CC(=O)Nc1cccc(Nc2nc(Nc3ccc(NC4CN(CCF)C4)cc3OC)ncc2C(F)(F)F)c1`, the cytotoxicity call was “active”.
Under `COc1ccc(-c2cnc3c(c2)C(=O)N([C@H](C)CO)C[C@H](C)[C@H](CN(C)S(=O)(=O)c2ccc(C#N)cc2)O3)cc1` stands “inactive”; under `CC(=O)[C@]1(O)Cc2c(O)c3c(c(O)c2[C@@H](O[C@@H]2C[C@@H](N)[C@H](O)[C@@H](C)O2)C1)C(=O)c1c(O)cccc1C3=O`, “active”; under `C[C@@H]1CN([C@H](C)CO)C(=O)c2cc(NS(=O)(=O)c3cn(C)cn3)ccc2O[C@@H](C)CCCCO[C@@H]1CN(C)C`, “inactive”.
As to `C[C@H]1CN([C@@H](C)CO)C(=O)c2cc(NC(=O)C3CCCCC3)ccc2O[C@H]1CN(C)C(=O)Nc1ccc(C(F)(F)F)cc1`, the cytotoxicity call was “inactive”.
Under `C[C@@H](Oc1ccccc1)c1ccn[nH]1` stands “inactive”; under `COc1ccc(NC(=O)Nc2ccc3c(c2)[C@@H]2C[C@H](CC(=O)NCc4ccccn4)O[C@H](CO)[C@@H]2O3)cc1`, “inactive”.
Regarding `C[C@@H]1CN([C@@H](C)CO)C(=O)c2cc(NS(=O)(=O)c3ccc(F)cc3)ccc2O[C@@H]1CN(C)Cc1ccc(Oc2ccccc2)cc1`, the cytotoxicity call was “active”.
In the case of `C[C@@H]1CN([C@@H](C)CO)C(=O)c2cc(NC(=O)C3CCCCC3)ccc2O[C@@H]1CN(C)Cc1ccc(Oc2ccccc2)cc1`, the cytotoxicity call was “inactive”.
On to `C[C@@H]1CCCCO[C@@H](CN(C)Cc2ccc(Cl)c(Cl)c2)[C@H](C)CN([C@H](C)CO)C(=O)c2cc(NC(=O)Nc3ccc(C(F)(F)F)cc3)ccc2O1`, for which the cytotoxicity call was “inactive”.
As for `CC(C)CC#Cc1ccc2c(c1)O[C@H](CN(C)Cc1cncnc1)[C@H](C)CN([C@@H](C)CO)S2(=O)=O`, the entry is “inactive”; as for `C[C@@H]1CN([C@H](C)CO)C(=O)c2cccc(NC(=O)Nc3ccc(F)cc3)c2O[C@@H]1CN(C)Cc1ccc(Cl)c(Cl)c1`, “inactive”; as for `C[C@H](CO)N1C[C@H](C)[C@@H](CN(C)C(=O)Nc2cccc3ccccc23)Oc2ccc(NC(=O)C3CCCCC3)cc2C1=O`, “inactive”.
For the molecule `C[C@H]1CN([C@@H](C)CO)C(=O)Cc2cc(NC(=O)c3ccncc3)ccc2O[C@@H]1CN(C)Cc1ccc(Oc2ccccc2)cc1`, the cytotoxicity call is “inactive”.
Under `CC(C)NC(=O)Nc1cccc2c1O[C@@H](CN(C)S(=O)(=O)c1ccc(F)cc1)[C@@H](C)CN([C@@H](C)CO)C2=O` stands “inactive”; under `CC(C)N1CC=C[C@@]23O[C@@H]4C=CCOC(=O)[C@@H]4[C@H]2C(=O)N(CCCCCO)[C@@H]3C1=O`, “inactive”; under `C[C@@H]1CN([C@@H](C)CO)C(=O)Cc2cc(NC(=O)Nc3cccc4ccccc34)ccc2O[C@@H]1CN(C)S(=O)(=O)c1ccc(F)cc1`, “inactive”.
As for `C[C@@H]1CCCCO[C@@H](CN(C)C(=O)Nc2ccc3c(c2)OCO3)[C@H](C)CN([C@@H](C)CO)C(=O)c2cc(NS(=O)(=O)c3ccc(F)cc3)ccc2O1`, the entry is “inactive”; as for `Cc1ccc(S(=O)(=O)Nc2ccc3c(c2)C(=O)N([C@H](C)CO)C[C@@H](C)[C@H](CN(C)CC2CCCCC2)OCCCC[C@@H](C)O3)cc1`, “inactive”; as for `C[C@@H]1CCCCO[C@@H](CN(C)C(=O)C2CCCCC2)[C@H](C)CN([C@H](C)CO)C(=O)c2cc(NC(=O)Nc3cccc4ccccc34)ccc2O1`, “inactive”.
Turning to `CC(C)NC(=O)N(C)C[C@H]1Oc2ccc(NC(=O)CCCN(C)C)cc2C(=O)N([C@H](C)CO)C[C@H]1C`, the cytotoxicity call is “inactive”.
As to `CC(=O)OC(C)C[N+](C)(C)C.[Cl-]` (centres undefined), the cytotoxicity call was “active”.
As for `C[C@@H]1CN([C@@H](C)CO)C(=O)c2cc(NC(=O)Cc3ccccc3)ccc2O[C@@H](C)CCCCO[C@@H]1CN(C)C(=O)C1CCCCC1`, the entry is “inactive”.
Under `C[C@H](CO)N1C[C@H](C)[C@H](CN(C)S(=O)(=O)c2ccc3c(c2)OCCCO3)OCc2cnnn2CCCC1=O` stands “inactive”.

For the origin of these results see the antibiotic and cytotoxicity screens of Wong et al. (2023).
